# Compound activity: PubChem, National Center for Advancing Translational Sciences (NCATS)
# HT1080 IDH1KD tx: qHTS for induction of synthetic lethality in tumor cells producing 2HG: qHTS for the HT-1080-IDH1KD cell line. HT-1080 IDH1 knockdown viability, ATP luminescence, 48 h. Potency, µM (titrated, usually from 46.1 µM), without a hit: at the top dose activity, negative = toxicity, usual class: cytotoxic. 360,000 compounds, 2% hits. AID 686971, 2013;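 note: 0% = DMSO wells and -100% = cell-free medium wells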
#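 In this qHTS, HT-1080 cells depleted of IDH1 are exposed for 48 h at 37 °C to compound titrations. Toxicity is scored from CellTiter-Glo luminescence, with DMSO as full viability and medium alone as none.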
# TGFb inhibitor: qHTS for Inhibitors of TGF-b | HepG2 CAGA-GFP TGF-b/SMAD3 reporter, GFP fluorescence, 18 h; TGF-beta stimulated, 500 pg/mL final | Potency, µM (top dose mostly 46.1 µM), for inactives: at the top dose activity, negative = inhibition, most hits filed as inhibitors | 410,000 compounds, 1.2% hits | AID 588855, 2011; note: % is set by controls: 0 for no effect and ±100 for the full control effect; nearly all actives have a fitted effect of over 65% in size
#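 TGF-beta reporter screen: HEPG2 CAGA-GFP, 1% FBS, 500 pg/mL TGF-beta final, 18 h; per-cell GFP summed per well; curves fitted and categorized by class.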
# HT1080NT lethal: qHTS for induction of synthetic lethality in tumor cells producing 2HG: qHTS for the HT-1080-NT fibrosarcoma cell line. AID 686970, 2013. Potency, µM (series often up to 46.1 µM), for the others: at the highest dose activity, negative = less viability, hits mostly cytotoxic. HT-1080-NT fibrosarcoma viability, CellTiter-Glo ATP luminescence, 48 h. 360,000 compounds, 1.6% hits;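 note: NT is the 2HG producing partner of a matched IDH1 knockdown line; 0% = DMSO-treated cells and -100% = media-only wells without cells; nearly all actives have a fitted effect of over 55% in size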
#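 HT-1080-NT; 750 cells/well; 5% FBS RPMI; 48 h compound, 37 degrees C; CellTiter-Glo luminescence; curve fitting and curve-class assignment.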
# TDP1 cell noCPT: qHTS for Inhibitors of human tyrosyl-DNA phosphodiesterase 1 (TDP1): qHTS in cells in absence of CPT | DT40 Tdp1-/- hTDP1 cells, no CPT, ATP luminescence, 48 h | Potency, µM (top dose mostly 46.2 µM), inactives show top-dose activity change, negative = growth inhibition, usual class: inhibitors | 420,000 compounds, 15% hits | AID 686978, 2013; note: % is set by controls: 0 for no effect and ±100 for the full control effect; nearly all actives have a fitted effect of over 55% in size
#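 Growth kinetics read by CellTiter-Glo luminescence after ≥48 hr at 37 °C. Cells: DT40 Tdp1-/- stably carrying human TDP1, 400 per well, compound exposure in the absence of CPT (DMSO vehicle).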
# TDP1 cell CPT: qHTS for Inhibitors of human tyrosyl-DNA phosphodiesterase 1 (TDP1): qHTS in cells in presence of CPT | chicken DT40 Tdp1-/-;hTDP1 cells + 20 nM CPT, ATP luminescence, 48 h | Potency, µM (top dose mostly 46.2 µM), for inactives: at the highest dose activity change, negative = growth inhibition, most hits filed as inhibitors | 420,000 compounds, 12% hits; note: % is set by controls: 0 for no effect and ±100 for the full control effect; nearly all actives have a fitted effect of over 55% in size
#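 Cell growth measured by CellTiter-Glo luminescence after a minimum 48 h, 37 C compound exposure with 20 nM CPT in Tdp1-knockout DT40 cells stably expressing hTDP1, seeded 400/well; qHTS titration format.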
# HepG2 tox: qHTS for Inhibitors of TGF-b: Cytotox Counterscreen | HepG2 CAGA-GFP viability, ATP luminescence, 18 h | Potency, µM (doses to about 46.1 µM), for inactives: at the highest dose activity change, negative = cytotoxicity, most hits filed as cytotoxic | 410,000 compounds, 0.76% hits | AID 588856, 2011
#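 CellTiter-Glo luminescence gave cytotoxicity after 18 hours at 37 degrees C. The cells were HepG2 CAGA-GFP in 1% FBS DMEM, stimulated with 500 pg/mL TGF-beta after compound addition. %Activity was normalised to no-cell wells (complete cell-killing) and DMSO (no toxicity), and curves were fitted and classified.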
# * marks the source's active call; other numbers are inactive results; ? = inconclusive; . = not tested or not shown; [ ] = remark or other dose. An excerpt weighted towards active compounds, which were near 17% of everything screened. Calls come from the whole dose curve; as a rule, active = well fitted curve in the direction sought with a large enough effect; inconclusive = small, poorly fitted or top-dose-only effect, or another doubt; inactive = no such curve, though single readings can be large; an effect the other way counts as inactive or inconclusive. Potency is the fitted concentration of half-maximal effect.
SMILES,HT1080 IDH1KD tx,TGFb inhibitor,HT1080NT lethal,TDP1 cell noCPT,TDP1 cell CPT,HepG2 tox
COc1ccc(C2CC(c3ccccc3)Oc3c(C)ccc(C(C)C)c32)cc1 (stereo not drawn),.,?,.,.,.,-6%
CCOC(=O)C1=CCN(S(=O)(=O)c2ccccc2)C1c1ccc(Cl)cc1 (stereo not drawn),-13%,-22%,-10%,?,-25%,-4%
COc1ccc(NC(=O)N2CCCCCC2)cc1,24%,?,24%,-3%,15%,-82%
Oc1cccc(-c2sc3ccccc3c2-c2ccc(OCCN3CCCCC3)cc2)c1,12µM*,.,21µM*,12µM*,18µM*,.
C/C(=N\NC(=O)C1(C)CC1(Br)Br)c1cccc(NC(=O)C2CCC2)c1 (stereo not drawn),-8%,18%,0%,26µM*,18µM*,-5%
Cc1ccc(NC(=O)CCCn2c(=O)c3cccn3c3ccccc32)c(Cl)c1,.,-19%,.,12µM*,15µM*,-21%
COCC(=O)N1CCC2(CCN(Cc3nccs3)CC2)CC1,.,.,.,-5%,-3%,.
Cn1c(=N)n(CC(=O)c2ccccc2)c2ccccc21,-17%,-3%,-6%,18µM*,?,-52%
O=C(NCCc1ccncc1)C12CC3CC(CC(C3)C1)C2,-1%,2%,-3%,?,?,-19%
C/C=C/C(=O)N1CC2(CC(c3cccc(NC(=O)COc4ccc(Cl)cc4)c3)=NO2)C[C@@H]1C(N)=O (stereo partly drawn),9%,5%,11%,-23%,?,2%
CCOc1ccc(N(CC(=O)N2CCN(c3ccc(F)cc3)CC2)S(=O)(=O)c2c(C)noc2C)cc1,-7%,-13%,-2%,?,26µM*,3%
CCOC(=O)C[C@@H]1OC[C@H](Cc2ccccc2)N1S(=O)(=O)c1ccc(C)cc1,-18%,.,-21%,?,?,.
O=C1c2ccccc2C(=O)N1CCCCc1cn(C[C@H]2CC[C@@H]([C@@H]3CC[C@H](Cn4cc(CCCCN5C(=O)c6ccccc6C5=O)nn4)O3)O2)nn1,9%,?,1%,16µM*,16µM*,-4%
C=Cc1ncc(OC)c2c1[nH]c1ccccc12,?,20µM*,16µM*,3.7µM*,3.7µM*,13µM*
Cn1c(N2CCN(C(c3ccccc3)c3ccccc3)CC2)nc2c1c(=O)[nH]c(=O)n2C,3%,0%,-1%,18µM*,21µM*,3%
O=C(CSc1oc(-c2ccccc2)nc1S(=O)(=O)c1ccccc1)c1ccccc1,.,-1%,.,15µM*,12µM*,-17%
CN(C)CCCNc1cc(N2CCN(C3CCCCC3)CC2)c2noc3c2c1C(=O)c1ccccc1-3,.,275%,.,21µM*,23µM*,16µM*
Cc1ccc(-n2nc3c(=O)n(C(C)C(=O)NCc4ccc(Cl)cc4)nc(C)c3c2C)cc1 (stereo not drawn),4%,?,0%,-22%,?,-20%
Cn1c(NCc2ccccc2)nc2cc(-c3ccccc3)sc2c1=O,2%,-5%,9%,?,?,-9%
Cc1cc(C)cc(N(C(=O)c2snc(C(N)=O)c2N)C(C(=O)NCC2CCCO2)c2cccs2)c1 (stereo not drawn),-29%,6%,-26%,26µM*,23µM*,5%
